# What was measured:
# Assay in all cases: PBM binding z-score (relative to random genomic background probes); higher = stronger binding; sequences stand for … in GC…GCGATTGACAGCGTAGAATGAAGG
# [1] = system: FXR:RXRa (NR concentration 270 nM, RXRa partner concentration 90 nM)
# Summary of the method: (§1)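 Antibodies against each partner of ligand-free nuclear receptor dimers (one per run) detected binding on custom Agilent 4×180K protein-binding microarrays after 1 h incubation. The double-stranded probes had 34-nt variable regions carrying direct-repeat seeds, single-nucleotide variants, half-site ablations and random human genomic background sequences. Binding z-scores, from regression-normalized fluorescence, use the random background probes as reference.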
# [2] = system: LXRa:RXRa (NR concentration 270 nM, RXRa partner concentration 90 nM)
# Summary of the method: as §1
# [3] = system: LXRa homodimer (NR concentration 270 nM)
# Summary of the method: as §1
# [4] = system: LXRb:RXRa (NR concentration 270 nM, RXRa partner concentration 90 nM)
# Summary of the method: as §1
# [5] = system: LXRb homodimer (NR concentration 270 nM)
# Summary of the method: as §1
# [6] = system: PPARa:RXRa (NR concentration 270 nM, RXRa partner concentration 90 nM)
# Summary of the method: as §1
# [7] = system: PPARg:RXRa (NR concentration 180 nM, RXRa partner concentration 90 nM)
# Summary of the method: as §1
# [8] = system: PPARg:RXRa 270nM:90nM, anti-RXR (NR concentration 270 nM, RXRa partner concentration 90 nM)
# Summary of the method: as §1
# [9] = system: PPARg:RXRa 30nM:10nM, anti-RXR (NR concentration 30 nM, RXRa partner concentration 10 nM)
# Summary of the method: as §1
# [10] = system: PPARg:RXRa 90nM:30nM, anti-RXR (NR concentration 90 nM, RXRa partner concentration 30 nM)
# Summary of the method: as §1
# [11] = system: PPARg:RXRa DBDmut IVT, anti-RXR (DBD mutation: RXRa K156A/R161A, NR concentration 270 nM, RXRa partner concentration 90 nM)
# Summary of the method: as §1
# [12] = system: PPARg:RXRa IVT, anti-PPARg (NR concentration 270 nM, RXRa partner concentration 90 nM)
# Summary of the method: as §1
# [13] = system: PPARg DBDmut:RXRa IVT, anti-PPARg (DBD mutation: PPARg1 K132A/R137A, NR concentration 270 nM, RXRa partner concentration 90 nM)
# Summary of the method: as §1
# [14] = system: PPARg DBDmut IVT, anti-PPARg (DBD mutation: PPARg1 K132A/R137A, NR concentration 270 nM)
# Summary of the method: as §1
# [15] = system: PPARg homodimer (NR concentration 180 nM)
# Summary of the method: as §1
# [16] = system: PXR:RXRa (NR concentration 270 nM, RXRa partner concentration 90 nM)
# Summary of the method: as §1
# [17] = system: PXR homodimer (NR concentration 270 nM)
# Summary of the method: as §1
# [18] = system: RARa:RXR (NR concentration 270 nM, RXRa partner concentration 90 nM)
# Summary of the method: as §1
# [19] = system: RARa homodimer (NR concentration 270 nM)
# Summary of the method: as §1
# [20] = system: RARb:RXRa (NR concentration 270 nM, RXRa partner concentration 90 nM)
# Summary of the method: as §1
Sequence,PBM binding z-score [1],PBM binding z-score [2],PBM binding z-score [3],PBM binding z-score [4],PBM binding z-score [5],PBM binding z-score [6],PBM binding z-score [7],PBM binding z-score [8],PBM binding z-score [9],PBM binding z-score [10],PBM binding z-score [11],PBM binding z-score [12],PBM binding z-score [13],PBM binding z-score [14],PBM binding z-score [15],PBM binding z-score [16],PBM binding z-score [17],PBM binding z-score [18],PBM binding z-score [19],PBM binding z-score [20]
GTACCAAGGTGAATAGGTCGTTGACGAGTAGGCG,1.08,0.711,-0.12,0.495,-0.439,2.45,1.58,1.84,0.445,1.35,1.8,2.86,0.144,-0.0212,1.04,0.88,0.00593,1.93,-0.182,2.23
AGAATGAGGTTATGATCAGGGAAACAGAATACAT,1.66,1.52,-0.0293,1.41,-0.275,2.83,1.86,1.65,1.17,1.03,1.69,2.07,1.68,0.713,0.605,1.02,0.186,1.6,0.566,1.42
TCGAGTAGGTTACCAACGGGGCATTCAGCTTTCT,0.106,1.75,-0.787,0.579,-1.13,1.15,0.374,1.13,1.03,0.692,3.15,2.64,-0.246,0.0471,-0.456,-0.0163,-0.774,0.402,-1.51,0.936
TCTAGTTGGTCACGGAGGCCACACACGACGGGTA,0.758,0.488,-0.0408,-0.0226,-0.0385,1.02,1.19,1.94,3.1,2.46,2.18,2.47,0.779,0.634,0.778,0.694,0.425,0.748,0.249,2.16
CGAACGAGGGCATGAGTTGATAACAAATGCCGAT,0.424,0.218,-0.205,0.254,-0.653,1.44,1.53,1.35,0.389,0.841,2.8,1.8,0.105,-0.206,0.149,0.497,0.164,0.612,-0.168,1.83
AGTCAAAGTTCAGGACAAGGTAACGTAAAGCACG,4.6,3.97,1.69,2.19,0.548,3.47,4.97,4.95,2.16,4.11,-0.163,2.21,1.02,0.792,2.91,3.12,1.58,3.09,1.2,4.38
ATATGTAGGTTACATCCGGCTCATTCAGGCTATG,0.486,2.28,0.223,1.13,0.756,3.04,4.81,3.99,1.57,3.14,7.66,6.94,2.85,2.21,0.844,0.18,0.0469,0.506,0.258,1.07
ATCTCTAGGTAAAGTTCCGTGAAAGATCGATAGA,0.524,0.229,0.166,0.245,0.829,0.649,0.291,0.898,0.751,0.543,2.64,1.76,0.867,0.679,0.653,0.0557,0.396,0.388,1.19,0.403
GCTAGCAGGCCATTTGGATCACTCAATGACGGGC,-0.129,-0.387,-0.841,-0.881,-0.721,-0.45,0.511,-0.386,-0.566,-0.739,0.765,0.13,-0.26,-0.878,-0.828,-0.802,-0.249,-0.562,-0.338,0.151
CAAACTACGTCAAGAGGTCAAAGTCCGCTTCCCG,5.07,5.77,5.87,4.77,2.06,5.09,3.07,4.83,2.39,4.26,1.03,2.44,1.05,0.608,3.36,5.8,3.22,6.09,1.56,4.01
TATACAGGGTCAAAGCCCAGAGTACGAATGTCGA,7.38,5.88,2.47,4.7,2.15,5.93,6.29,5.96,2.69,4.51,2.27,4.44,3.06,1.86,2.91,3.69,0.241,4.55,0.678,4.28
TCTGCTAAGTCAACGATGGTCAGCTAATCTGCTA,-0.531,-0.432,-0.993,-0.553,-0.721,-0.269,-0.51,0.278,1.33,0.924,0.507,-0.186,-0.69,-0.943,-1.18,-0.538,-1.18,-0.422,-1.62,0.171
CCTACTGGGCCAAAAAGGTCAGTGATGCCGATAA,1.31,1.9,0.693,2.27,-0.789,3.36,2.04,2.9,0.549,1.83,3.45,3.63,-0.398,-1.18,2.33,2.55,0.561,3.29,1.18,3.67

# Reference: the supplement of paper PMC6555819
